Inconclusive results are not listed. Values without a mark were called inactive. Activity calls are given as the source filed them. The call rests on the fitted dose curve; tested in HEK293 reporter line. Numbered stars: 1 amine (or outer) side, 2 acyl side, 3 side chain; on linkers, the order of the positions; unused ones are H or OH. Bridge positions count the residues as written; N and C are the ends. Square brackets hold non-standard residues; d marks the D form. Peptide text beside a SMILES is read from it. I, II: the chains in the order shown. Actinocin(9to1) = Cc1c2oc3c(C)ccc(C(=O)[*:1])c3nc-2c(C(=O)[*:2])c(N)c1=O; NMeV = CN[C@H](C(=O)O)C(C)C; Sar = CNCC(=O)O
On the % scale 0 is the no-effect control and ±100 the full control effect; potency means the concentration at half of the fitted maximal effect.

This experiment is described as follows: qHTS for Inhibitors of the Functional Ribonucleoprotein Complex (vRNP) of Lassa (LASV) Arenavirus: Viability assay - alamar blue signal for LASV Primary Screen (AID 1347083). Further: nearly all actives have a fitted effect of over 80% in size. To be noted: cell viability, alamar blue fluorescence (LASV minigenome counter-screen); series mostly up to 57.5 µM; activity change, negative = reduced viability: at the top concentration. For orientation: qHTS replaces the single test concentration by a dilution series.
On to `COC(=O)C(c1ccccc1Cl)N1CCc2sccc2C1` (stereo unspecified), for which the “activity change, negative = reduced viability” value is 13.7%.

Turning to `CC/C=C(\C(=O)N[C@@H]1C(=O)N2C(C(=O)OCOC(=O)C(C)(C)C)=C(COC(N)=O)CS[C@H]12)c1csc(N)n1`, the Potency entry is “inactive”.

For `CN(CCOc1ccc(NS(C)(=O)=O)cc1)CCc1ccc(NS(C)(=O)=O)cc1`, the Potency entry is “inactive”.

On to `C#Cc1cccc(Nc2ncnc3cc(OCCOC)c(OCCOC)cc23)c1`, for which the Potency was 7.69 µM (active).

For `CC1(C)S[C@@H]2[C@H](NC(=O)[C@H](N)c3ccccc3)C(=O)N2[C@H]1C(=O)O`, the “activity change, negative = reduced viability” value was 0.438%.

As to `C[C@]12CC[C@H]3[C@@H](CCC4=CC(=O)CC[C@@H]43)[C@@H]1CC[C@@H]2OC(=O)CCc1ccccc1`, the “activity change, negative = reduced viability” value is -4.56%.

For `CN1C(=S)CN=C(c2ccccc2)c2cc(Cl)ccc21`, the “activity change, negative = reduced viability” value is -8.39%.

For the compound `C=C1C[C@@H]2[C@H](CC[C@]3(C)C(=O)CC[C@@H]23)[C@@]2(C)C=CC(=O)C=C12`, the “activity change, negative = reduced viability” value was 3.43%.

Regarding `CN1CCN(C2=Nc3cc(Cl)ccc3Nc3ccccc32)CC1`, the Potency result was “inactive”.

Regarding `CCOc1ccc2ccccc2c1C(=O)N[C@@H]1C(=O)N2[C@@H]1SC(C)(C)[C@@H]2C(=O)O`, the “activity change, negative = reduced viability” value was -0.168%.

On to `Clc1ccc(COC(Cn2ccnc2)c2ccc(Cl)cc2Cl)cc1` (stereo unspecified), for which the Potency result is “inactive”.

Turning to `COc1ccc(OC)c(C(O)CNC(=O)CN)c1` (stereo unspecified), the “activity change, negative = reduced viability” value was 7.45%.

Regarding `CCCCOCCOCCOCc1cc2c(cc1CCC)OCO2`, the Potency entry was “inactive”.

Consider `CCc1nc(N)nc(N)c1-c1ccc(Cl)cc1`, for which the Potency was 38.5 µM (active).

Consider `Cc1ccc(-c2nc3ccc(C)cn3c2CC(=O)N(C)C)cc1`, for which the “activity change, negative = reduced viability” value is -1.08%.

On to `c1cnc2cc3c(cc2n1)C1CNCC3C1`, for which the Potency was 24.3 µM (active).

In the case of `CN(C)CC/C=C1\c2ccccc2COc2ccccc21`, the Potency entry was “inactive”.

Take `CC(=O)CCCCn1c(=O)c2c(ncn2C)n(C)c1=O`: the Potency entry is “inactive”.

With `CN1C[C@H]2c3ccccc3Oc3ccc(Cl)cc3[C@@H]2C1`, the Potency result was “inactive”.

Regarding `CNS(=O)(=O)Cc1ccc2[nH]cc(CCN(C)C)c2c1`, the Potency entry was “inactive”.

With `Cc1c2oc3c(C)ccc(C(=O)N[C@@H]4C(=O)N[C@H](C(C)C)C(=O)N5CCC[C@H]5C(=O)N(C)CC(=O)N(C)[C@@H](C(C)C)C(=O)O[C@@H]4C)c3nc-2c(C(=O)N[C@@H]2C(=O)N[C@H](C(C)C)C(=O)N3CCC[C@H]3C(=O)N(C)CC(=O)N(C)[C@@H](C(C)C)C(=O)O[C@@H]2C)c(N)c1=O` (I: T[dV]P[Sar][NMeV] / II: T[dV]P[Sar][NMeV]; ester I:1-I:C, II:1-II:C; linker I:N-II:N via Actinocin(9to1)), the “activity change, negative = reduced viability” value was -150%.

As for `CC1OC(C)OC(C)O1` (stereo unspecified), the “activity change, negative = reduced viability” value is 11.3%.

As for `CC(=O)O[C@]1(C(C)=O)CC[C@H]2[C@@H]3C=C(Cl)C4=CC(=O)[C@@H]5C[C@@H]5[C@]4(C)[C@H]3CC[C@@]21C`, the Potency entry is “inactive”.

Take `Clc1ccc(CCC(Cn2ccnc2)Sc2c(Cl)cccc2Cl)cc1` (stereo unspecified): the Potency entry is “inactive”.

With `CC(C)C[C@H](NC(=O)[C@H](CCc1ccccc1)NC(=O)CN1CCOCC1)C(=O)N[C@@H](Cc1ccccc1)C(=O)N[C@@H](CC(C)C)C(=O)[C@@]1(C)CO1`, the Potency is 0.432 µM (active).

In the case of `CCN(CC)C(=O)N[C@@H]1C=C2c3cccc4[nH]cc(c34)C[C@@H]2N(C)C1`, the “activity change, negative = reduced viability” value is -58.7%.

On to `CC(C)(C)NC(=O)[C@H]1CC[C@H]2[C@@H]3CC[C@H]4NC(=O)C=C[C@]4(C)[C@H]3CC[C@]12C`, for which the “activity change, negative = reduced viability” value was 15.6%.

As to `Cn1cnc([N+](=O)[O-])c1Sc1ncnc2nc[nH]c12`, the Potency is 50.1 µM (active).

On to `CC[C@H](C)C(=O)O[C@H]1C[C@@H](C)C=C2C=C[C@H](C)[C@H](CC[C@@H]3C[C@@H](O)CC(=O)O3)[C@H]21`, for which the “activity change, negative = reduced viability” value was -18.6%.

As for `CNCC[C@@H](Oc1ccccc1C)c1ccccc1`, the “activity change, negative = reduced viability” value is -14.2%.

On to `CC(C)c1c(C(=O)Nc2ccccc2)c(-c2ccccc2)c(-c2ccc(F)cc2)n1CC[C@@H](O)C[C@@H](O)CC(=O)O`, for which the “activity change, negative = reduced viability” value is 1.22%.

The record behind these values is PubChem BioAssay (NCATS).
